Screens from PubChem BioAssay.
Casp1 inh: allosteric or competitive inhibitors of human caspase-1; P29466; Caspase-1 enzyme, Ac-WEHD-AFC fluorogenic rate; Potency, µM (doses to about 57.5 µM), usual class: inhibitors; actives 0.03% (n = 75,000); AID 900
Target sequence (P29466 120-297 limits assumed): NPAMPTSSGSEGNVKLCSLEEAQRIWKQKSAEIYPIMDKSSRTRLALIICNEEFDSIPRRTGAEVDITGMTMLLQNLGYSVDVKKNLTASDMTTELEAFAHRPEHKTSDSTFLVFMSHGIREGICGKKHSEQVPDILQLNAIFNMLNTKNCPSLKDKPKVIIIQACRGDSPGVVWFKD
Target sequence (P29466 317-404 limits assumed): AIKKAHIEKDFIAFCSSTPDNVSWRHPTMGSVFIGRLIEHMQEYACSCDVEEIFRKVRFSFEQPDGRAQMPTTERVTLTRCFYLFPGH
Casp7 inh: allosteric or competitive inhibitors of human caspase-7. actives 0.02% (n = 75,000). AID 889. P55210. Potency, µM (highest dose often 57.5 µM), hits mostly inhibitors. recombinant caspase-7, Ac-DEVD-AFC fluorescence rate; active = well fitted inhibition curve with a large enough effect in the main read-out, with a control signal flat, not every such curve was filed as active; inconclusive = small, poorly fitted or top-dose-only effect, or a change in a side signal
Target sequence (P55210 24-198 limits assumed): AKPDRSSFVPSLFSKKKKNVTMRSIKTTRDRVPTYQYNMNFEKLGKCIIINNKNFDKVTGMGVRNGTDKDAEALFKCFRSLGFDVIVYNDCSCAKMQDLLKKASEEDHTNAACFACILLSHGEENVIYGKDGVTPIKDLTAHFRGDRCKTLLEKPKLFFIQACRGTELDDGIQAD
Target sequence (P55210 207-303 limits assumed): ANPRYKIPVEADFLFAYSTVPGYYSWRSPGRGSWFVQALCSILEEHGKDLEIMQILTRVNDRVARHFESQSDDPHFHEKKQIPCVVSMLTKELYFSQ
GBA activity: alters purified human glucocerebrosidase activity | P04062 | Potency, µM | actives 1.1% (n = 48,000) | purified enzyme, resorufin glucoside fluorescence (screen aimed at inhibitors), 20 min | AID 360; in the data active = potency below about 15 µM; inconclusive = mostly about 16 µM to 33 µM;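 note: the screen sought inhibitors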
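Wild-type enzyme at 0.2 nM final in 50mM citric acid/KH2PO4, 10mM sodium taurocholate, 0.01% tween-20, pH 5.9, with resorufin beta-D-glucopyranoside at 30 uM final. Compounds titrated, 20 min at RT, red fluorescence read; AC50 from titration.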
TSHR ag: agonists of human thyroid stimulating hormone receptor; P16473; actives 0.48% (n = 73,000); Potency, µM (titrated, usually from 57.1 µM), most hits filed as activators; HEK293-CNG-TSHR cells (CNG channel as cAMP sensor), membrane potential dye, cAMP; active = well fitted activation curve with a large enough effect in the main read-out, with a control signal flat, not every such curve was filed as active; inconclusive = small, poorly fitted or top-dose-only effect, or a change in a side signal; inactive = no such curve, though single readings can be large or run the other way; reference of the percent scale not stated here;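 note: the control signal comes from parental cells without the receptor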
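HEK 293 cells stably expressing TSHR and a cAMP-gated CNG channel; parental CNG-only cells as counterscreen. Cells preloaded 60 min with membrane potential dye plus 100 uM RO 20-1724, then compound 30 min; fluorescence read at 590 nm.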
HEK293 cAMP ctrl: parental HEK293 cAMP activation (counter-screen); parental HEK293 CNG cAMP sensor, membrane potential fluorescence; Potency, µM (highest dose often 57.1 µM), hits mostly activators; actives 2.5% (n = 73,000); AID 938; note: nearly all actives have a fitted effect of over 55% in size
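Counterscreen for endogenous-receptor signalling: CNG-channel HEK 293 cells report cAMP rise by membrane depolarization. After 60 min dye equilibration with 100 uM RO 20-1724, compounds incubated 30 min before bottom-read fluorescence at 590 nm.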
ERK AVP block: vasopressin-driven ERK pathway inhibition; HEK293-V1b, vasopressin-stimulated pERK AlphaScreen; Potency, µM (series often up to 57.5 µM), hits mostly inhibitors; actives 0.99% (n = 72,000); note: nearly all actives have a fitted effect of over 55% in size
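HEK293 cells stably expressing V1b receptor, seeded overnight in 1% FBS, were treated with compounds for 30 min at 37C, then stimulated 5 min with 25 nM vasopressin; phospho-ERK read by AlphaScreen SureFire after lysis.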
Each line names hits and unclear results; the compound was inactive in the other large screens; ! = not active in a repeat. Most compounds without a hit are left out; they make up all but 4.5% or so of the library. Unless noted, calls come from the whole dose curve; as a rule, active = well fitted curve in the direction sought with a large enough effect; inconclusive = small, poorly fitted or top-dose-only effect, or another doubt; inactive = no such curve, though single readings can be large; an effect the other way counts as inactive or inconclusive.

O=C(O)/C=C\C(=O)N1Cc2cc3ccccc3nc2C1	none (no result: GBA activity)
CCCCC(c1nnnn1C1CCCC1)N1CCN(C2CCCC2)CC1 (stereo not given)	TSHR ag inconclusive, HEK293 cAMP ctrl inconclusive
CCC(C(=O)N1CCN(c2cccc(Cl)c2)CC1)c1ccccc1 (stereo not given)	TSHR ag inconclusive, HEK293 cAMP ctrl 25µM, ERK AVP block inconclusive (no result: GBA activity)
COc1ccc(CCNC(=O)Cn2c(-c3nonc3N)nc3ccccc32)cc1OC	TSHR ag inconclusive, HEK293 cAMP ctrl inconclusive
CN(Cc1ccccc1)c1nc2c(c(=O)[nH]c(=O)n2C)n1Cc1ccccc1Cl	ERK AVP block 16µM
CCNc1ccc(S(=O)(=O)C(F)(F)F)cc1NC(=O)C12CCC(CC1)C2	TSHR ag inconclusive, HEK293 cAMP ctrl 16µM
CC1CCC2C(=O)OC(CN=[N+]=[N-])CN2C1c1ccc(Br)cc1 (stereo not given)	TSHR ag inconclusive, HEK293 cAMP ctrl 5µM! (no result: GBA activity)
C=C(C)COc1ccc2c3c(c(=O)oc2c1OCC(=C)C)CCC3	TSHR ag inconclusive, HEK293 cAMP ctrl 25µM (no result: GBA activity)
COC(=O)CC1C(C)(C)C(=O)C2CC3=C4CC(=O)OC(c5ccoc5)[C@]4(C)CCC3[C@@]1(C)C2=O (stereo not given in full)	none (no result: GBA activity, TSHR ag, HEK293 cAMP ctrl)
Nc1ccccc1C#Cc1ccccc1	none (no result: GBA activity)
CCOC(=O)CC1=CC(C)(CC(=O)OCC)C(C#N)(C#N)C(N)=C1C#N (stereo not given)	GBA activity 4.8
COc1ccc(-c2cc(C(=O)N3CCOCC3)c3cc(C)ccc3n2)cc1	none
O=C(Nc1sc2c(c1C(=O)NC1CCCCC1)CCC2)c1ccco1	TSHR ag 16µM
COc1ccccc1-c1nc(C#N)c(N2CCN(c3ccccc3)CC2)o1	GBA activity 10, TSHR ag inconclusive, HEK293 cAMP ctrl inconclusive
O=C(c1cc(C(F)(F)F)cc(C(F)(F)F)c1)N1CCC2(CC1)CN(c1ccccn1)C2	ERK AVP block inconclusive (no result: GBA activity)
O=C(Nc1cccc(F)c1)N1CCCC2(CCN(C(=O)c3cc(C(F)(F)F)cc(C(F)(F)F)c3)CC2)C1	none (no result: GBA activity)
COc1ccc2oc(=O)c(-c3nnc(NCc4ccco4)s3)cc2c1	Casp7 inh inconclusive, GBA activity 9.95 (no result: Casp1 inh)
COc1cccc([C@H]2Oc3ccc(OC)cc3/C(=N\O[C@@H](C)c3cn([C@H](CO)Cc4ccccc4)nn3)[C@@H]2O)c1	none (no result: GBA activity)
N#CC1=C(SCC(=O)NC23CC4CC(CC(C4)C2)C3)NC(=O)C(C#N)C12CCCCC2 (stereo not given)	GBA activity 6.2, TSHR ag inconclusive, HEK293 cAMP ctrl inconclusive
CC[C@@H]1O[C@]2(C=C[C@@H]1C)C[C@H]1C[C@H](CC=C(C)[C@@H](O[C@@H]3C[C@H](OC)[C@H](O[C@@H]4C[C@H](OC)[C@H](O)[C@H](C)O4)[C@H](C)O3)[C@@H](C)C=CC=C3CO[C@@H]4[C@@H](O)C(C)=C[C@@H](C(=O)O1)[C@]34O)O2	none (no result: GBA activity)
Brc1ccc(CSc2nnc(-c3cnccn3)n2Cc2ccco2)cc1	TSHR ag inconclusive, HEK293 cAMP ctrl 20µM
C(=C\c1ccccc1)/CSc1nnc(-c2cnccn2)n1Cc1ccco1	TSHR ag inconclusive, HEK293 cAMP ctrl 13µM
COc1ccc(-c2coc3ccc(O[C@@H]4O[C@@H](COC(C)=O)[C@@H](OC(C)=O)[C@@H](OC(C)=O)[C@H]4OC(C)=O)c(OC(C)=O)c3c2=O)cc1	none (no result: Casp1 inh, Casp7 inh, GBA activity, ERK AVP block)
CCCOC(=O)C1[C@H]2C(=O)N(C(C)c3ccc(OC)cc3)C[C@]23C=C[C@H]1O3 (stereo not given in full)	GBA activity 13
O=c1cc(-c2ccc(O)cc2)oc2cc(O)ccc12	ERK AVP block inconclusive (no result: GBA activity, TSHR ag, HEK293 cAMP ctrl)
COc1ccc(N(C(=O)c2ccco2)C(C(=O)NC2CCCC2)c2ccc(N(C)C)cc2)cc1OC (stereo not given)	none
COC(=O)C1=C(C)N(C)C(C)=C(C(=O)OC)C1c1ccc(F)c(Br)c1	TSHR ag inconclusive, HEK293 cAMP ctrl 31.6µM (no result: GBA activity)
CS(=O)(=O)N1CCC2(CCCN(c3ccncc3)C2)CC1	ERK AVP block inconclusive (no result: GBA activity)
CCC[C@@H]1C[C@@]1(CCC)[C@@H](NP(=O)(c1ccccc1)c1ccccc1)c1ccc(C(=O)OC)cc1	TSHR ag inconclusive, HEK293 cAMP ctrl 13µM (no result: GBA activity)
Cc1cc(C)c2nc(C(F)(F)F)nc(N3CC(C)OC(C)C3)c2c1 (stereo not given)	TSHR ag inconclusive, HEK293 cAMP ctrl 25µM
CNc1ccc(O)cc1	Casp1 inh inconclusive (no result: GBA activity)
Nc1ncnc2c1[nH]c(=O)n2C1CC(O)C(CO)O1 (stereo not given)	none (no result: GBA activity, TSHR ag, HEK293 cAMP ctrl)
COc1ccccc1C(=O)N1CCN(C(=O)c2ccncc2)CC1	TSHR ag inconclusive, HEK293 cAMP ctrl 25µM (no result: GBA activity)
CC[C@@H]1[C@H]2CCCCN3[C@@H]2[C@@H](C[C@H]3[C@@H]2C[C@H](C)C(=O)O2)[C@@H]2[C@H]1OC(=O)[C@H]2C	none (no result: Casp1 inh, Casp7 inh, GBA activity, ERK AVP block)
COc1ccc2[nH]cc(CCNc3ccnc(-c4ccccc4Cl)n3)c2c1	ERK AVP block 40µM (no result: GBA activity)
Cc1cc(C)nc(N2CCC(C(=O)Nc3nnc(C)s3)CC2)n1	GBA activity 3
CC1=C(C(=O)O)N2C(=O)[C@@H](NC(=O)[C@@H](N)c3ccc(O)cc3)[C@@H]2SC1	none (no result: GBA activity)
Cn1c(C(=O)N2CCCC(C(=O)NCCc3ccccc3)C2)cc2sccc21 (stereo not given)	ERK AVP block inconclusive (no result: GBA activity)
COc1ccccc1Nc1nc(N)nc(CSc2ncccn2)n1	none
COc1cccc(CNC2CCCC2)c1	none (no result: GBA activity)
CC(C)(CO)[C@H](O)C(=O)NCCC(=O)O	none (no result: GBA activity)
CCCCCCSC1=C(C#N)C(c2ccc(O)cc2)CC(=O)N1 (stereo not given)	GBA activity inconclusive, ERK AVP block 16µM
COc1ccccc1OCc1ccc(C(=O)Nc2ccncc2)o1	GBA activity 13, ERK AVP block 16µM
Clc1ccccc1-c1nn2c(Cn3cnc4ccccc43)nnc2s1	TSHR ag 3.2µM
O=C1CC(c2cccs2)Cc2nc(NCC3CCCO3)ncc21 (stereo not given)	ERK AVP block 20µM
Cn1c(=O)[nH]c(=O)c2c1nc(N1CCCCCC1)n2CCN1CCCCCC1	GBA activity 11.3
C[C@@H](Cc1ccccc1)Nc1ncnc2c1ncn2[C@@H]1O[C@@H](CO)[C@H](O)[C@@H]1O	TSHR ag inconclusive, HEK293 cAMP ctrl 25µM (no result: GBA activity)
CC(=O)OCC(=O)[C@@]1(OC(C)=O)[C@H](C)C[C@H]2[C@@H]3C[C@H](F)C4=CC(=O)C=C[C@@]4(C)[C@]3(F)[C@H](O)C[C@@]21C	none (no result: GBA activity)
COc1ccccc1NC(=O)c1ccc(NS(=O)(=O)c2c(C)noc2C)cc1	none
CC1(C)S[C@@H]2[C@H](NC(=O)C(N)c3ccccc3)C(=O)N2[C@H]1C(=O)O (stereo not given in full)	none (no result: GBA activity)
COc1ccc2oc(C(=O)OCC(=O)c3ccc4c(c3)OCCO4)c(C)c2c1	TSHR ag inconclusive, HEK293 cAMP ctrl 20µM
Cc1cc(-n2c(C)cc(C(=O)CSc3ncnc4ccccc34)c2C)no1	Casp1 inh inconclusive, TSHR ag inconclusive, HEK293 cAMP ctrl 7.9µM, ERK AVP block 20µM
CC(C)[C@H](O)C1=CCCCC1=O	none (no result: GBA activity)
